Experimental data: the supplement of paper PMC3545927
This is one part of the list. No count for the full screen is at hand.

Target: furin, P09958
Test: furin cleavage Z-score vs untreated control; higher = more cleavage, active = 3.5 or more, inactive = 1 or less, 8 variable residues between constant flanks
Method in brief: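 Purified furin digested bead-held 8-mer peptide–cDNA fusions at 1:10 enzyme:substrate in 0.01 ml of 50 mM HEPES pH 7.5 with CaCl2 and NaCl for 7.5, 15 or 30 min. The cleavage Z-score compares sequencing counts of released DNA with furin-free reactions on a log scale, with lowess adjustment and median absolute deviation scaling.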

Sequence of furin, P09958 (P09958 whole entry): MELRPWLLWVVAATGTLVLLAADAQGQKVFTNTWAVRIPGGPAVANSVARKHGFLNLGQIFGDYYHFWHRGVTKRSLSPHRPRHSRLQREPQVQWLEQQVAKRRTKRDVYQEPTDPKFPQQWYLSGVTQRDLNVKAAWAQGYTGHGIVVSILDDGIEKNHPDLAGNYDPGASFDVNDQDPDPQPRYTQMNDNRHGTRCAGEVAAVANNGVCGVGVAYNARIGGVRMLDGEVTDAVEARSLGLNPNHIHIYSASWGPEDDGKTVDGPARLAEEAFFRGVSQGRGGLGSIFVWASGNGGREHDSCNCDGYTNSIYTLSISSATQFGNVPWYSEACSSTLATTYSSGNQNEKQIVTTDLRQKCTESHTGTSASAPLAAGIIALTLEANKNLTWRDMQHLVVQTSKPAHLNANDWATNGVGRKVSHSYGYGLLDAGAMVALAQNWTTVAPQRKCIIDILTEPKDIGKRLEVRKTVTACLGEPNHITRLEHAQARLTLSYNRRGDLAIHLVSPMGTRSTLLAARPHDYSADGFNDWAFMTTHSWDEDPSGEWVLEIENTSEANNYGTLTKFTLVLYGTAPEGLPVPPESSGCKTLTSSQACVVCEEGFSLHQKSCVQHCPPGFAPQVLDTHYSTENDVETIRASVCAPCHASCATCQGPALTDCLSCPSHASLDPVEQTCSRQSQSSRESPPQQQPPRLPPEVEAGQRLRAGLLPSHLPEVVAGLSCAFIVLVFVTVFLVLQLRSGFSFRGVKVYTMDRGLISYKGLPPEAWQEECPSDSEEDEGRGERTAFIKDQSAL

Sequence	furin cleavage Z-score (7.5 min)	furin cleavage Z-score (15 min)	furin cleavage Z-score (30 min)
CAEVVTSTDVAGNASASA [HC2231]	-0.548 (inactive)	0.743 (inactive)	-0.721 (inactive)
CAASSSASQLAGNASASA [HC1260]	1.48	0.251 (inactive)	0.48 (inactive)
CAVVFCSMSYAGNASASA [HC2027]	1.89	0.607 (inactive)	-0.194 (inactive)
CARVSKDVEDAGNASASA [FS-1803]	0.222 (inactive)	-0.204 (inactive)	-0.557 (inactive)
CARSLRDLMEAGNASASA [FS-2308]	0.906 (inactive)	1.52	1.89
CARVCRDLMDAGNASASA [FS-1800]	4.33 (active)	7.74 (active)	7.6 (active)
CAVVDCSMSYAGNASASA [HC2031]	-1.66 (inactive)	-0.65 (inactive)	-0.452 (inactive)
CAGLSTLPGNAGNASASA [HC1049]	0.578 (inactive)	-0.00394 (inactive)	0.293 (inactive)
CARTMKSVNAAGNASASA [FS-2466]	1.07	2.56	0.0466 (inactive)
CARQRRTVGQAGNASASA [FS-2367]	6.93 (active)	8.06 (active)	7.82 (active)
CARQARAVPQAGNASASA [FS-2224]	3.01	5.06 (active)	5.46 (active)
CARQRKESETAGNASASA [FS-2172]	-0.961 (inactive)	-0.283 (inactive)	-0.371 (inactive)
CARQRRQVWKAGNASASA [FS-3043]	2.63	5.18 (active)	6.07 (active)
CARQRRCLPQAGNASASA [FS-2364]	-0.0379 (inactive)	0.942 (inactive)	2.63
CARQARFSSQAGNASASA [FS-1915]	-1.25 (inactive)	-0.103 (inactive)	0.0874 (inactive)
CARQRKSVNAAGNASASA [FS-2363]	1.57	3.81 (active)	4.35 (active)
CARQARHYHQAGNASASA [FS-2582]	0.232 (inactive)	1.85	2.09
CAIAYFSMVGAGNASASA [HC340]	-0.888 (inactive)	-0.599 (inactive)	0.982 (inactive)
CAAELATRSFAGNASASA [HC1333]	2.09	0.0816 (inactive)	1.22
CAVVLTESTLAGNASASA [HC1327]	0.79 (inactive)	0.145 (inactive)	0.957 (inactive)
CAFAQALPVWAGNASASA [HC1301]	-1.52 (inactive)	0.477 (inactive)	-2.4 (inactive)
CAWRLLAPITAGNASASA [HC672]	-1.21 (inactive)	-0.661 (inactive)	-0.636 (inactive)

Sequence	furin cleavage Z-score (7.5 min)	furin cleavage Z-score (15 min)	furin cleavage Z-score (30 min)
CARTKRQIPHAGNASASA [FS-1870]	7.68 (active)	12 (active)	8.92 (active)
CARTKLKLTPAGNASASA [HC1636]	-0.273 (inactive)	-0.712 (inactive)	0.0379 (inactive)
CARTKRTPGPAGNASASA [FS-2527]	5.68 (active)	6.29 (active)	6.29 (active)
CARTKRTRRPAGNASASA [FS-2830]	0.799 (inactive)	1.15	0.99 (inactive)
CARSVRLGGPAGNASASA [FS-1795]	0.0283 (inactive)	0.734 (inactive)	-1.33 (inactive)
CARTKRAQSPAGNASASA [FS-2824]	6.65 (active)	6.74 (active)	5.31 (active)
CARTITTGSPAGNASASA [HC802]	-0.428 (inactive)	-0.048 (inactive)	0.343 (inactive)
CAPLLREEVSAGNASASA [HC1230]	0.0348 (inactive)	-0.15 (inactive)	-1.63 (inactive)
CATTPCSQSWAGNASASA [HC1902]	-0.685 (inactive)	-1.5 (inactive)	-0.222 (inactive)
CATTGCSGSWAGNASASA [HC1876]	-1.5 (inactive)	-0.493 (inactive)	0.42 (inactive)
CAHFSRQKRSAGNASASA [FS-535]	8.68 (active)	10.7 (active)	8.57 (active)
CAQPSRQKRSAGNASASA [FS-480]	11.2 (active)	11.3 (active)	7.7 (active)
CAKDSRQKRSAGNASASA [FS-670]	10.3 (active)	10.5 (active)	7.97 (active)
CASPSGQKRSAGNASASA [FS-723]	0.144 (inactive)	0.828 (inactive)	0.312 (inactive)
CAVVCCRMSYAGNASASA [HC110]	0.397 (inactive)	0.763 (inactive)	0.409 (inactive)
CAVVCCSMSHAGNASASA [HC2095]	-0.191 (inactive)	0.171 (inactive)	0.0466 (inactive)
CAARLVVLATAGNASASA [HC831]	-1.24 (inactive)	-1.13 (inactive)	-0.8 (inactive)
CARHHRGRGGAGNASASA [FS-2022]	-0.128 (inactive)	0.955 (inactive)	-0.479 (inactive)
CARHHRFPRAAGNASASA [FS-1063]	12.2 (active)	10.7 (active)	8.91 (active)
CAMASRFPRAAGNASASA [FS-690]	11.5 (active)	11.7 (active)	9.44 (active)
CAKSKKTPMGAGNASASA [HC1475]	1.44	0.854 (inactive)	-0.61 (inactive)
